Screening data: PubChem, SRMLSC
DPM-DC inhibit: S. pneumoniae DPM-DC inhibitors, primary screen, biochemical, PK/LDH-coupled NADH fluorescence; purified DPM-DC; calls only at 10 µM; hit rate 0.49% among 65,000; diphosphomevalonate decarboxylase (Streptococcus pneumoniae D39);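 active = the 320 compounds with the highest percent inhibition in the single-dose primary screen, excluding strongly autofluorescent ones, cut at about 32% in these data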;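 also: kinetic rate of NADH fluorescence loss reporting ADP formed by the decarboxylase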
PMK inhibit: S. pneumoniae PMK inhibitors, primary screen, biochemical, mevalonate pathway, pilot trial included | phosphomevalonate kinase (Streptococcus pneumoniae D39) | purified PMK, PK/LDH-coupled NADH absorbance 340 nm | inhibition, % at 10 µM | hit rate 0.49% among 65,000 | AID 539, 2006;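 active = top-ranked compounds by inhibition in the single 10 µM screen, taking a fixed number of the strongest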;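 also: 0% = full reaction with DMSO carrier and 100% = background rate without enzyme reaction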
Autofluor 339: intrinsic fluorescence of library compounds, ex339/em460 – biochemical, MLSMR library, data from DPM-DC assay, artefact control, profiling panel | compound autofluorescence, ex339/em460 nm, NADH buffer; active compounds read high; 1 = no-compound wells, NADH background | fluorescence fold increase at 10 µM | hit rate 5.5% among 65,000;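 active = at 10 µM, mean starting fluorescence two-fold or more over control wells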;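 also: signal is the first read of a kinetic run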
NADH coupling: inhibitors of PK/LDH coupling enzymes, profiling panel, artefact control, biochemical, MLSMR library; coupled PK/LDH NADH assays, four targets; IC50, µM (top dose mostly 10 µM), for inactives: top-dose inhibition; hit rate 0.02% among 65,000; AID 774, 2007;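 active = single-dose screening hits from any of four coupled enzyme assays that gave an IC50 when retested across doses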;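 also: the DPM-DC format reads NADH fluorescence rather than 340 nm absorbance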
Spn MK inh: S. pneumoniae MK inhibitors, primary screen, biochemical, PK/LDH-coupled NADH absorbance. AID 555, 2006. inhibition, % at 10 µM. purified MK, PK/LDH-coupled NADH absorbance 340 nm. hit rate 0.48% among 65,000;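 active = ranked among the strongest by inhibition in the single 10 µM screen, a fixed top-ranked set picked for dose follow-up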
Abs 340nm: compound light absorbance at 340 nm, profiling panel, artefact control, biochemical, MLSMR library, data from PS, PMK, MK assays. compound absorbance at 340 nm, fold over control. fold change at 10 µM. 65,000 tested, under 10 active. AID 708, 2007;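 active = at 10 µM dose, initial 340 nm absorbance at least 2 fold that of control wells; inactive = change under 2 fold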;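 also: initial absorbance extrapolated from kinetic A340 decline of NADH oxidation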
* hit, by the source's call; i = inactive; nt = no result shown; + = active, no number. Rows were chosen to be rich in hits. Some 6.5% of all compounds tested hit in one or more screens of this group.

SMILES	DPM-DC inhibit	PMK inhibit	Autofluor 339	NADH coupling	Spn MK inh	Abs 340nm
CCn1c2ccccc2c2nnc(SCC(=O)NC(C(=O)OC)C(C)C)nc21 (stereo not given)	i	13.0	1.08	7.0%	9.0	1.01
O=C(CCSc1nc(-c2ccc3c(c2)OCO3)cc(C(F)(F)F)n1)NCc1ccco1	nt	28.0*	2.2*	17.0%	5.0	1.14
CCCCNC(=O)CSc1nc2ccc(N3CCOCC3)cc2c(=O)n1CCc1ccccc1	i	10.0	2.34*	10.0%	10.0	1.01
NC(=O)CSc1nnc(-c2ccc(S(=O)(=O)N3CCOCC3)cc2)n1CC1CCCO1 (stereo not given)	i	14.0	1.08	9.0%	12.0	0.96
COc1cccc2cc3c(=O)n(-c4ccccc4)nc-3oc12	+	4.0	0.29	19.0%	7.0	0.97
Cc1cc(=O)oc2c(CN(C)Cc3ccccc3)c(O)ccc12	nt	2.0	3.62*	6.0%	10.0	1.22
CCN(CC)CCNC(=O)c1cc2c(=O)n(C)c3ccccc3c2n1C	i	0.0	1.73	4.0%	3.0	1.06
CCCc1ccc2c(N)c(C#N)sc2n1	nt	8.0	2.14*	7.0%	5.0	1.06
Cc1nc2c(C(=O)N3CCCCC3)cnn2c(C)c1Cc1ccccc1F	i	3.0	3.18*	5.0%	0.0	1.01
COc1ccc(C2C3=C(CC(C)(C)CC3=O)Nc3n[nH]c(C)c32)cc1 (stereo not given)	nt	0.0	2.29*	2.0%	4.0	1.15
CCOCCCNC(=O)C1CCN(S(=O)(=O)N2CC(C)CC(C)C2)CC1 (stereo not given)	i	28.0*	1.01	9.0%	0.0	0.99
CCOC(=O)C1CCN(C(=O)C2CCCCC2)CC1	i	3.0	1.15	2.0%	4.0	1.06
CCOC(=O)c1c(-c2cccs2)csc1NC(=O)c1ccncc1	nt	5.0	2.17*	6.0%	6.0	1.01
N#Cc1c(N2CCCC2)nc(N)c2c(N)nc(N3CCCC3)cc12	nt	5.0	2.51*	2.0%	3.0	0.97
COc1cc(C2C(C#N)=C(C)NC3=C2C(=O)CC(C)(C)C3)cc(OC)c1O (stereo not given)	+	0.0	1.14	12.0%	1.0	1.14
CCC1SC2=NC(C)=C(C(=O)OCCOC)C(c3ccc(C(=O)OC)cc3)N2C1=O (stereo not given)	i	10.0	1.03	3.0%	0.0	1.06
CCN1C(=O)N(C)C(N(O)C(=O)NC)C1(C)C (stereo not given)	i	0.0	0.85	6.0%	9.0	1
CN(C)C=Nc1ncc2c3ccccc3n(Cc3ccccc3)c2c1C#N	nt	0.0	3.02*	3.0%	5.0	1.08
Cc1ccc(C2C3=C(CC(C)(C)CC3=O)Nc3n[nH]c(C)c32)cc1 (stereo not given)	nt	12.0	4.93*	7.0%	1.0	1.08
Cn1c(C(O)c2ccccc2)nc(Cl)c1Cl (stereo not given)	i	0.0	1.11	1.0%	3.0	1.06
Cc1cc(NCCCN2CCOCC2)n2ncc(-c3ccccc3)c2n1	i	16.0	2.12*	12.0%	10.0	1.06
COc1ccccc1-c1nnc(SCC(=O)NCc2c(C)c(Cl)cc(C(C)C)c2O)o1	i	2.0	1.11	2.0%	2.0	1.02
CN1CCN(S(=O)(=O)c2cccc(S(=O)(=O)c3ccc(Cl)c(Cl)c3)c2)CC1	i	25.0*	1.1	13.0%	13.0	1.05
CCOC(=O)N1CCN(C(=O)CCc2c(C)nc3nc(C)nn3c2C)CC1	i	10.0	1.08	5.0%	5.0	0.98
Cc1ccc(S(=O)(=O)N2CCC(C(=O)OCC(=O)N3CCc4ccccc43)CC2)cc1	i	21.0	1.09	10.0%	8.0	1
Cc1cccc2cc(C#N)c(NCCNS(=O)(=O)c3ccc4c(c3)OCCO4)nc12	i	10.0	2.15*	8.0%	4.0	1
Cc1nnc(SCc2cccs2)[nH]c1=O	i	1.0	1.08	3.0%	4.0	1.05
O=C1C(=O)N(CCCN2CCOCC2)C(c2cccs2)/C1=C(/O)c1ccc2c(c1)OCO2 (stereo not given)	i	0.0	1.1	2.0%	7.0	1.07
